Laboratory results as given in the supplement of paper PMC12645437, “Orthogonal IMiD-Degron Pairs Induce Selective Protein Degradation in Cells” (ACS Chemical Biology, 2025).
Whole data set: some 8,300 sequences, median “log2 fold change of degron read counts, EGFP-low vs EGFP+ sorted cells (limma voom), compound-induced degradation” near -1.1, cut for the highest 2% near 3.2. Shown is part of a subset that was picked to be rich in the highest values.

T1: CRBN, Q96SW2
T1 chain: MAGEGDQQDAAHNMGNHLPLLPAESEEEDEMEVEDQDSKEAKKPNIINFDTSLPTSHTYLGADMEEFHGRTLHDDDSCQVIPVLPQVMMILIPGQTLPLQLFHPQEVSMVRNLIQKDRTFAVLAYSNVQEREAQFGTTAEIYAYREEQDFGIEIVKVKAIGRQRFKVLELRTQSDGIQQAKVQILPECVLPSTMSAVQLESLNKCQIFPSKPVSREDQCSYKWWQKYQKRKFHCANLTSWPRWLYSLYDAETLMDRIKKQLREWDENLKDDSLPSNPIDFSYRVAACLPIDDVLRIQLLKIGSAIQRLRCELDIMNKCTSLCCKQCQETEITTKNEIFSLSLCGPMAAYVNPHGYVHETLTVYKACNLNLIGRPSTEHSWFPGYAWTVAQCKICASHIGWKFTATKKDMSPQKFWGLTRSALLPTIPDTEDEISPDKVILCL


Target: T1, CRBN, Q96SW2
Test: log2 fold change of degron read counts, EGFP-low vs EGFP+ sorted cells (limma voom), compound-induced degradation; higher = more compound-induced degradation of the degron-EGFP fusion; degrons are variants of IKZF1/3 zinc finger 2; compound dose not given here
Conditions: Jurkat, 18 h
Experimental: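 Pooled library of 8380 IKZF3 ZF2 degron mutants (positions 146-167 varied within the IKZF3 130-189 degron; only the varied core is printed, flanks not printed) fused to EGFP with IRES-mCherry, lentivirally expressed in Jurkat cells. mCherry+ cells were treated with one IMiD compound for 18 h (dose not stated) and FACS-sorted into EGFP-low and EGFP+ populations. Degron sequences were counted by NGS, and log2FC (EGFP-low vs EGFP+) was estimated by limma voom over 3 biological replicates.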

[1] = compound: compound 19 (5-tert-butyl-thalidomide)
[2] = compound: compound 22 (5-morpholino-thalidomide)
[3] = compound: compound 33 (diphenyl IMiD analogue)
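Also: pooled lentiviral library of zinc finger degron-EGFP fusions in mCherry-positive Jurkat cells, FACS-sorted after compound exposure, with degron abundance counted by next-generation sequencing.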

Row | Sequence | log2 fold change of degron read counts [1] | log2 fold change of degron read counts [2] | log2 fold change of degron read counts [3] | log2 fold change of degron read counts (compound: thalidomide)
1 | FYCEICGAQFTQKGNLLRHIKL [46F_47Y_49E_50I_52G_53A_54Q_55F_67L_, Q9UKT9] | 3.6 | 3.55 | 3.13 | 2.12
2 | FWCEICGAQFTQKGNLLRHIKL [46F_47W_49E_50I_52G_53A_54Q_55F_67L_, Q9UKT9] | 3.54 | 3.93 | 2.7 | 2.04
3 | FNCPICGAEFTQKGNLLRHIKL [46F_47N_49P_50I_52G_53A_54E_55F_67L_, Q9UKT9] | 1.92 | 0.348 | 0.475 | 0.897
4 | FECDICGARFTQKGNLLRHIKL [46F_47E_49D_50I_52G_53A_54R_55F_67L_, Q9UKT9] | -0.106 | -1.6 | -0.318 | 1.69
5 | FRCPICGHKFTQKGNLLRHIKL [46F_47R_49P_50I_52G_53H_54K_55F_67L_, Q9UKT9] | -2.46 | -2.78 | -1.61 | -1.55
6 | FSCNQCGRMFTQKGNLLRHIKL [46F_47S_49N_50Q_52G_53R_54M_55F_67L_, Q9UKT9] | -2.45 | -3.15 | -2.32 | -2.79
7 | FHCNQCGHKFTQKGNLLRHIKL [46F_47H_49N_50Q_52G_53H_54K_55F_67L_, Q9UKT9] | -2.56 | -3.05 | -2.84 | -2.45
8 | FDCPICGRRFTQKGNLLRHIKL [46F_47D_49P_50I_52G_53R_54R_55F_67L_, Q9UKT9] | 2.15 | 0.908 | 1.08 | 2.66
9 | LCCNQCGFHCTQKGNLLRHIKL [46L_47C_49N_50Q_52G_53F_54H_55C_67L_, Q9UKT9] | -2.15 | -2.61 | -1.7 | -1.96
10 | FDCSVCGHPFTQKGNLLRHIKL [46F_47D_49S_50V_52G_53H_54P_55F_67L_, Q9UKT9] | -1.84 | -2.36 | -2.33 | -1.9
11 | FKCDVCGAYFTQKGNLLRHIKL [46F_47K_49D_50V_52G_53A_54Y_55F_67L_, Q9UKT9] | -2.99 | -3.36 | -3.07 | -2.83
12 | FECDVCGADFTQKGNLLRHIKL [46F_47E_49D_50V_52G_53A_54D_55F_67L_, Q9UKT9] | -3.21 | -3.19 | -1.99 | -2.31
13 | FWCPICGRPFTQKGNLLRHIKL [46F_47W_49P_50I_52G_53R_54P_55F_67L_, Q9UKT9] | 2.01 | 0.778 | 1.24 | -0.187
14 | FWCPQCGAKFTQKGNLLRHIKL [46F_47W_49P_50Q_52G_53A_54K_55F_67L_, Q9UKT9] | 1.29 | 2.33 | -0.101 | -0.258
